Hits are enriched below; roughly 7.6% of the tested compounds scored in any of these assays.
SW480 rereplic = A quantitative high throughput screen for small molecules that induce DNA re-replication in SW480 colon adenocarcinoma cells; hit rate 1.8% among 340,000; SW480 DNA re-replication, Hoechst DNA content imaging, 48 h; Potency, µM (top dose mostly 46.1 µM), actives largely listed as activators; AID 624297, 2012; further: nearly all actives have a fitted effect of over 55% in size
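Quantitative HTS format with DMSO vehicle controls; 48 hr drug incubation at 37 C, then 40 min Hoechst staining and scanning imager measurement at 405 nm excitation.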
KCNH2 3.1 block = qHTS for Inhibitors of KCHN2 3.1: Mutant qHTS; U2OS KCNH2 3.1, thallium flux FluxOr; hits give low values; activity change, % (tested at about 1.8 µM); hit rate 0.95% among 340,000; AID 720553, 2013;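 active means maximum activity change below -70%; inconclusive means maximum activity change from -70% to -50%; inactive means maximum activity change above -50%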;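 further: thallium influx rate constant from kinetic fluorescence after stimulation buffer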
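Kinetic fluorescence (2 min after stimulation buffer) measures Tl+ influx through KCNH2 3.1 expressed by viral transduction in U2OS cells; the rate constant is normalized against DMSO controls serving as positive and negative references.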
hERG WT inh = qHTS for Inhibitors of KCHN2 3.1: Wildtype qHTS; activity change, % at 1.84 µM; Voltage-gated inwardly rectifying potassium channel KCNH2 (Homo sapiens), Q12809; AID 720551, 2013; U2OS, BacMam KCNH2, thallium flux FluxOr; hits give low values; hit rate 0.37% among 340,000;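 active means maximum activity change below -70%; inconclusive means maximum activity change between -70% and -50%; inactive means maximum activity change above -50%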
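U2OS cells were transduced with wild-type KCNH2 virus (2.03 x 10^8 / mL) for 4 h at room temperature, then cultured overnight at 37 C. Thallium flux was read with FluxOr dye. Rate constants were normalized to DMSO controls.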
MCF10A rereplic = A quantitative high throughput screen for small molecules that induce DNA re-replication in MCF 10a normal breast cells; MCF 10A DNA re-replication, Hoechst nuclear intensity, 48 h; hit rate 2.9% among 350,000; Potency, µM (series often up to 46.1 µM), actives largely listed as activators; further: nearly all actives have a fitted effect of over 50% in size
KB-V1 cytotox = qHTS assay for MDR1-selective chemotherapeutics: Primary screen using the drug-selected MDR subline cells KB-V1; KB-V1 MDR cells viability, CellTiter-Glo, 72 h; Potency, µM (top dose mostly 46.1 µM), hits mostly cytotoxic; hit rate 3.4% among 400,000; further: nearly all actives have a fitted effect of over 60% in size
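Compound-treated KB-V1 multidrug-resistant cells, 72 h, 37 degrees C; viability by CellTiter-Glo. Fitted qHTS curves give the values.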
KB-3-1 tox = qHTS assay for MDR1-selective chemotherapeutics: Primary screen using the parental adenocarcinoma cell KB-3-1 | hit rate 1.4% among 400,000 | KB-3-1 viability, CellTiter-Glo ATP luminescence, 72 h | Potency, µM (top dose mostly 46.1 µM), usual class: cytotoxic; further: nearly all actives have a fitted effect of over 60% in size
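Viability of parental KB-3-1 cells, measured by CellTiter-Glo luminescence, followed a 72 h incubation at 37 °C with pinned compounds in phenol-red-free DMEM containing 10% FBS.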
A number is an active result; – = inactive; ? = inconclusive; · = not tested or not shown; [ ] = another dose, or the depositor's remark. Unless noted, the call rests on the fitted dose curve; in most records, active means well fitted curve in the direction sought with a large enough effect; inconclusive means small, poorly fitted or top-dose-only effect, or another doubt; inactive means no such curve, though single readings can be large; an effect the other way counts as inactive or inconclusive.

SMILES	SW480 rereplic	KCNH2 3.1 block	hERG WT inh	MCF10A rereplic	KB-V1 cytotox	KB-3-1 tox
O=C(COC(=O)C1CC2C=CC1C2)Nc1cccc(S(=O)(=O)N2CCOCC2)c1 (stereo unspecified)	–	-104.3	–	–	–	–
COc1ccc(CN2C(=S)NC(C)(C)CC2(C)O)cc1 (stereo unspecified)	–	–	-142	–	–	–
CC(NS(=O)(=O)c1ccc2c(c1)CCN2C(=O)CCCC(=O)O)c1ccccc1 (stereo unspecified)	·	·	·	·	–	–
COc1cc(C(=O)Nc2ccccc2C(=O)Nc2ccccn2)cc(OC)c1OC	23µM	–	–	?	6.5µM	8.2µM
Cc1cc(N2CCN(C)CC2)ccc1NC(=O)c1cccc(S(=O)(=O)N2CCc3ccccc3C2)c1	?	–	–	?	–	?
CC[n+]1c(C)sc2c3ccsc3ccc21	–	·	–	–	–	–
Cc1cc(C)c(S(=O)(=O)N2CCN(C(=O)CCOc3ccccc3C)CC2)c(C)c1	–	–	–	–	5.2µM	?
O=C(c1ccccc1)c1ccc(OCCOCCN2CCN(Cc3ccccc3)CC2)cc1	?	–	-140	?	?	–
Cc1cc(-c2nc3ccccc3s2)ccc1N	?	·	–	20.6µM	18.4µM	?
CCn1cc(C(=O)Nc2ncccc2O)c(=O)c2cc(F)c(N3CCN(C(=O)c4ccco4)CC3)cc21	–	–	–	–	–	–
CCCc1nc2ccccc2c(C(=O)OCC(=O)Nc2cccc(S(=O)(=O)N3CCOCC3)c2)c1CC	–	–	–	?	?	?
O=C(Cc1n[nH]c(=O)c2ccccc12)N/N=C/c1cc2c(cc1Cl)OCO2	?	–	–	18µM	–	–
Cc1cc(/C=N/NC(=O)c2ccc(CN3CCOCC3)cc2)c(C)n1-c1ccccc1	–	–	–	–	16µM	–
Cc1ccc2c(c1)C(=O)N1[C@H]3c4cc(Br)ccc4OC[C@@H]3[C@H](c3ccccc3)[C@]1(C)C(=O)N2	–	–	–	13µM	?	–
OCC1OC(n2ccc3c(SCc4ccccc4)ncnc32)C(O)C1O (stereo unspecified)	–	·	–	–	?	?
O=C(Nc1ccc(F)c(Cl)c1)c1ccc2c(Cl)c3c(nc2c1)CCCC3	·	·	·	·	–	–
Nc1nc2ccccc2cc1C(=O)NCCCCc1ccccc1	·	·	·	·	2.6µM	–
O=C(NC(=S)NCc1ccc(-c2nc3ccccc3s2)cc1)c1ccco1	·	–	–	?	?	–
COc1ccc(C(=O)N2CCCC(CCC(=O)N3CCN(c4ccccn4)CC3)C2)cc1 (stereo unspecified)	–	·	–	–	13µM	–
CCN(CC)c1ccc(C(=O)Nc2cccc(F)c2)cc1	13µM	–	–	?	–	–
CC(=O)c1cccc(NC(=S)NC(=O)c2ccc(Cl)cc2)c1	–	–	–	–	?	–
CC(NC(=O)CC(c1ccccc1)c1cc(Cl)ccc1O)c1ccccc1 (stereo unspecified)	–	–	–	?	20.6µM	?
CC[C@]12c3[nH]c4ccccc4c3CCN1C(=O)C(CC(=O)NCCc1ccccn1)C[C@@H]2C(=O)N1CCN(C(=O)c2ccco2)CC1 (stereo partly specified)	–	–	–	–	–	–
CCOC(=O)c1cc(C)sc1NC(=O)CSC1=NCCS1	?	–	–	20.6µM	–	–
CN[C@@H]1[C@H](O)[C@H](NC)[C@H]2O[C@@]3(O)C(=O)C[C@@H](C)O[C@H]3O[C@@H]2[C@H]1O	–	–	–	–	?	–
SMILES	SW480 rereplic	KCNH2 3.1 block	hERG WT inh	MCF10A rereplic	KB-V1 cytotox	KB-3-1 tox
N#C/C(=N\O)c1nc2ccccc2s1	–	–	–	–	–	–
CC(C)(C)c1ccc(CN(Cc2ccco2)Cc2nnnn2C2CCCC2)cc1	–	–	–	?	16.4µM	–
O=C(NCC1CCCO1)c1ccccc1NS(=O)(=O)c1cc([N+](=O)[O-])ccc1Cl (stereo unspecified)	–	–	–	–	16µM	?
COc1cc(C2CC(=O)Oc3cc4c(cc32)OCO4)cc(OC)c1OC (stereo unspecified)	–	–	–	–	–	–
CCOc1ccccc1C1CC(=O)Nc2cc(C)c(C)cc21 (stereo unspecified)	18µM	?	–	?	8.2µM	?
O=C(NNC1=Nc2cccc3cccc1c23)c1ccc(Br)cc1	18µM	–	–	15µM	–	?
O=C(Nc1ccccc1)C1C2CCC3C(CCC21)C3(Cl)Cl (stereo unspecified)	–	–	–	–	–	–
COc1ccc(N(CC(=O)Nc2ccc(C)cc2C)S(=O)(=O)c2c(C)n[nH]c2C)cc1	?	–	–	–	?	?
CC[C@@H]1C(c2cccc(C)c2)=NN(c2ccccc2)[C@H]1C(=O)N1CCOC1=O	–[9.22 µM]	–	–	?	–	–
C/C(=N\NC(=O)c1cc(C)nc2ccc(C)cc12)c1ccncc1	–	–	–	–	–	–
COc1ccc(CNC(=O)CSCc2nc(-c3ccccc3C)oc2C)cc1	·	·	·	·	–	–
Cc1ccc(OCc2nnc(SCC(=O)N3c4ccccc4Sc4ccc(Cl)cc43)o2)cc1	–	–	–	–	8.2µM	–
CCOc1ccc(S(=O)(=O)N2CCCC(C(=O)Nc3cc(C)cc(C)c3)C2)cc1 (stereo unspecified)	–	–	–	?	–	–
COc1ccc(-c2sc3cc4c(cc3c2-c2ccc(OCCN3CCCCC3)cc2)OCO4)cc1	–	–	–	?	–	–
Cc1csc(NC(=O)c2nc(-c3ccccc3)n(-c3ccccc3)n2)n1	–	–	–	–	10µM	?
C=CCOc1nc2c(c(=O)n(C)c(=O)n2C)n1Cc1ccccc1Cl	–	–	–	?	7.3µM	?
Cc1nn(Cc2ccc(Cl)cc2)c(C)c1NC(=O)c1cc(C(C)C)on1	–	–	–	?	–	–
Cc1nn(C)c(C)c1NC(=O)COc1ccc(Cl)cc1Br	–	–	–	16µM	·	·
O=S(=O)(N/N=C1\CC(c2ccccc2)Oc2ccccc21)c1ccccc1 (stereo unspecified)	–[9.22 µM]	–	–	–	–	–
CC(C)CC(N)c1csc(NC(=O)Nc2ccccc2C(C)(C)C)n1 (stereo unspecified)	·	·	·	·	23µM	?
NC(=O)COC(=O)c1cc([N+](=O)[O-])ccc1NCCO	–	–	–	–	–	–
O=Nc1c(O)[nH]c2c(F)cccc12	–	–	–	–	–	–
CCCNC(=O)c1ccc2c(c1)N=C(CCC)c1ccccc1S2	·	·	·	·	–	0.73µM

Screens: PubChem BioAssay, National Center for Advancing Translational Sciences (NCATS)
